Source: PubChem
Most compounds without a hit are left out; they make up all but 4.1% or so of the library.
ssDAF12 agonist = S. stercoralis DAF-12 activation, primary screen; HEK293 ssDAF-12/GRIP1 lit1-tk-luc reporter, luminescence; % of 3 µM dafachronic acid response; activation, % at 6.8 µM; 370,000 compounds, 1% hits; AID 652126;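 active = activation above the mean over all tested compounds plus 3 SD, cut at about 0.9% in these data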;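 note: 0% = DMSO-only wells and 100% = 3 µM delta7-dafachronic acid wells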
DAX1 inh-1 = DAX1 (NR0B1) inhibition, primary screen. 370,000 compounds, 1.1% hits. AID 652010. inhibition, % at 6.8 µM. HEK293T StAR-luciferase reporter, SF-1/DAX-1 repression relief;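 active = inhibition above the mean over all tested compounds plus 3 SD, cut at about 3.6% in these data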;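 note: 0% = DAX-1 cells with DMSO and 100% = cells lacking DAX-1 with DMSO; higher inhibition means more luminescence from relief of DAX-1 repression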
hcDAF12 agonist = H. contortus DAF-12 activation, primary screen; AID 652067; HEK293 hcDAF-12 lit1-tk-luc reporter, luminescence; 0% DMSO, 100% Δ7-dafachronic acid; activation, % at 6.8 µM; 370,000 compounds, 1.4% hits;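 active = activation above the mean of all tested compounds plus 3 SD, cut at about 5.5% in these data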;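 note: 100% = response to 3 µM Δ7-dafachronic acid high control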
hgDAF12 agonist = hgDAF-12 agonism, primary luciferase screen | 370,000 compounds, 1.8% hits | HEK293 GAL4-hgDAF12 UAS-luciferase reporter, agonist luminescence; normalized to butyrate control | activation, % at 6.8 µM | AID 687014;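 active = activation above a cutoff set at the mean of all screened compounds plus 3 SD, cut at about 10% in these data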;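 note: 0% = DMSO wells and 100% = sodium butyrate wells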
DAX1 inh-2 = NR0B1 (DAX1) inhibition. AID 504766. inhibition, % at 6.75 µM. HEK293 Gal4-DAX1 luciferase reporter, luminescence. 340,000 compounds, 0.99% hits. P51843;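 active = inhibition above the mean over all tested compounds plus 3 SD, cut at about 4.2% in these data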;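 note: 0% = DAX1-transfected cells with DMSO and 100% = empty-vector control cells with DMSO; inhibition shows as a rise in luminescence from relieved DAX1 repression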
Target sequence (P51843 207-470 limits assumed): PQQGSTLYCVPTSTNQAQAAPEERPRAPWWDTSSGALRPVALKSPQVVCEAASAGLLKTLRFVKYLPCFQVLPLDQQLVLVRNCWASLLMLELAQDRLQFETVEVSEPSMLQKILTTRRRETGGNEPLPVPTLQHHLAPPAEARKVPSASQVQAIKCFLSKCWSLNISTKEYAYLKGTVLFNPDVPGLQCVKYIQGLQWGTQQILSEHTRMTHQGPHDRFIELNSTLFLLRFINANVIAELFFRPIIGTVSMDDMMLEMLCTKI
* marks the source's active call; other numbers are inactive results; · = no result given.

SMILES | ssDAF12 agonist | DAX1 inh-1 | hcDAF12 agonist | hgDAF12 agonist | DAX1 inh-2
Cc1cc(NC(=O)C(C)SCC(=O)OCC(=O)N(C)c2ccccc2)no1 (stereo not given) | -0.7 | 1.1 | -1.0 | 1.6 | 4.6*
CCOC(=O)c1cc(C(=O)Nc2ccc(C)c(F)c2)nn1C | -0.5 | 3.2 | 5.5 | 10.7* | 2.9
C/C(=N\NC(=O)c1ccccc1F)c1ccc(C#N)cc1 | -0.9 | 2.7 | 1.3 | 5.1 | 4.5*
CCOc1ccc(-c2csc(NC(=O)CSC3=NC(=O)CN3C(C)=O)n2)c2ccccc12 | -0.8 | -0.7 | -1.1 | 11.2* | 0.6
CC(C)(C)NC(=O)C(c1cc2ccccc2o1)n1c(=O)c(-c2ccccc2)nc2ccccc21 (stereo not given) | 1.1* | 1.0 | 3.6 | 3.0 | ·
C[C@H](CO)N1C[C@H](C)[C@H](CN(C)C(=O)Nc2ccc(F)cc2)Oc2ncc(Br)cc2C1=O | -0.4 | -0.6 | 0.2 | -2.1 | ·
Cc1sc(NC(=O)CSC2=NCCS2)nc1-c1ccccc1 | -1.7 | -1.6 | -2.4 | -3.1 | -1.8
O=CNc1cc(-c2ccccc2)cn2c(-c3ccc(F)c(Cl)c3)cnc12 | 1.5* | 1.3 | -0.6 | 2.4 | ·
CCN(CC)C(CNC(=O)CSc1nnnn1-c1c(C)cccc1C)c1ccco1 (stereo not given) | -0.5 | 3.6* | -0.8 | 0.0 | 0.0
CC(C)CNc1cccc2c1S(=O)(=O)N(Cc1cccc(F)c1)[C@@H](C)[C@H](c1ccccc1)O2 | -1.0 | 0.7 | 0.9 | 1.6 | ·
COc1ccc(/C=C/C(=O)c2cc(Cl)ccc2O)c(OC)c1 | -1.2 | -0.1 | 0.7 | 6.2 | 0.8
COc1ccc(CCNC(=O)COc2ccc(N(C)S(=O)(=O)c3ccc(Cl)cc3)cc2)cc1 | -2.0 | 0.1 | -2.1 | -1.3 | 1.8
Cc1nn(C)c(C)c1CNC(=O)Nc1cccc(Cl)c1 | -0.1 | 4.0* | 1.7 | 11.0* | 2.0
CCCCCCCCN1C(=O)[C@@H](CC(=O)NCC23CC4CC(CC(C4)C2)C3)C[C@@]2(C(=O)OC)C1=C[C@H](C1CCCC1)O[C@@H]2C | -1.0 | -0.1 | 0.8 | -1.1 | ·
Cn1c(Cl)c(C(=O)Nc2ccccc2)c2ccccc21 | 0.2 | 0.4 | 6.5* | 3.1 | -0.5
O=c1oc(-c2cc3ccccc3o2)nc2sc3c(c12)CCCC3 | 4.2* | 0.3 | 1.1 | -0.1 | 0.8
CCOC(=O)CC1Sc2ccccc2NC1=O (stereo not given) | · | · | · | · | -0.4
COc1cc(/C=N/NS(=O)(=O)c2ccc(C)cc2)ccc1OCc1cccc(C(=O)O)c1 | -0.4 | 1.5 | 2.5 | 10.5* | -8.1
O=C1N/C(=C/c2ccsc2)C(=O)N1c1ccccc1 | -0.7 | 0.4 | 0.1 | 11.8* | 2.8
O=C(COC(=O)c1cc(Cl)nc(Cl)c1)NCCc1ccc(F)cc1 | 1.6* | -1.8 | 5.5 | 3.2 | -0.3
O=C(c1cc(-c2ccc(Cl)cc2)on1)N1CCOCC1 | 0.0 | 4.0* | 3.7 | 12.2* | 0.8
CCOC(=O)c1sc(NC(=O)CSc2ncccn2)nc1C | -0.8 | -0.6 | -0.1 | 3.4 | 0.4
O=C(CN1CCN(c2ccccc2)CC1)Nc1scc2c1c(=O)oc1ccccc12 | 0.4 | 0.9 | -0.3 | -0.4 | 4.7*
O=C(Nc1ccc2c(c1)OCO2)c1cnn2cccnc12 | -1.2 | 3.3 | 5.7* | 10.0 | 1.9
CCN(C(=O)CSC1=Nc2ccccc2C2CC=NN12)C1CCS(=O)(=O)C1 (stereo not given) | 0.6 | 0.9 | 5.8* | 3.0 | 0.7
SMILES | ssDAF12 agonist | DAX1 inh-1 | hcDAF12 agonist | hgDAF12 agonist | DAX1 inh-2
N#C/C(=N\Nc1ccc([N+](=O)[O-])cc1)C(=N)N1CCOCC1 | -0.4 | 0.2 | -0.1 | 4.0 | 3.6
Cc1nnc(NC(=O)Nc2cccc(Cl)c2)s1 | 0.4 | 0.9 | 0.6 | 11.2* | 0.2
Cc1[nH]c2ccccc2c1CC(=O)Nc1ccc(N(C)c2cccnc2)c(-c2ccc(F)c(F)c2)c1 | 0.1 | -1.9 | 2.6 | 5.6 | ·
COc1cccc(-c2cc(C(=O)NCC3CCCO3)on2)c1 (stereo not given) | -0.5 | 0.8 | 3.7 | 11.2* | 1.1
Cc1cccc(-n2ncc3c(Nc4ccc(F)cc4)ncnc32)c1 | -1.4 | 1.7 | -2.4 | 4.9 | 0.9
O=c1[nH][nH]c2cc(=O)n(-c3cccc(C(F)(F)F)c3)nc12 | 5.2* | 0.4 | -0.5 | -0.6 | -0.2
Cn1c2ccccc2c(=O)c2c(=O)n(-c3ccc(F)cc3)c(-c3cccs3)nc21 | -0.9 | 0.1 | -2.2 | -3.4 | 2.8
O=S1(=O)c2ccc(Br)cc2OC[C@@H](c2ccccc2)N1Cc1cn(CCC2OCCO2)nn1 | -1.3 | -2.4 | -1.6 | -0.1 | ·
CCCN1C(=S)c2ccccc2C1c1ccccc1 (stereo not given) | 1.3* | 0.0 | 3.9 | -0.8 | 4.7*
N#CCC(=O)N1CCN(C=O)CC1 | -1.6 | -0.9 | -1.6 | -1.0 | 4.7*
Cc1cc(=O)nc2c3ccccc3n(C(C)C(=O)NCCN3CCOCC3)n12 (stereo not given) | -1.1 | 0.2 | -0.2 | 1.8 | 0.9
O=C(Nc1ccc2c(c1)OCO2)Nc1cnccn1 | -1.4 | 0.2 | 0.1 | 5.7 | 1.8
Nc1nc(SCC(=O)Nc2ccc(OCc3ccccc3)cc2)n[nH]1 | -0.6 | -0.2 | 0.0 | 6.6 | 5.2*
COc1ccc(CN2C[C@]3(C=C(C)Cn4c(=O)n(-c5ccccc5)c(=O)n43)N(C(=O)OCc3ccccc3)C2=NC(=O)c2ccccc2)c(OC)c1 | -1.4 | 1.1 | -1.3 | -0.8 | ·
COc1ccccc1CCn1cnc(-c2cccc(Br)c2)c1CC(C)C | -1.4 | -2.0 | -1.8 | -2.7 | ·
O=c1c2cc3cc(Cl)ccc3nc2ncn1CCc1c[nH]c2ccccc12 | 1.5* | 0.6 | 5.5 | 4.6 | ·
Cc1noc(C)c1COC(=O)c1cc2c(C)nn(-c3ccc(F)cc3)c2s1 | -0.8 | -0.4 | -1.3 | 1.5 | 1.5
Cc1ccn2c(NCc3ccccc3)c(-c3cccs3)nc2c1 | -1.0 | 0.4 | 3.4 | 10.8* | 0.5
CC(=O)NC1(c2ccccc2)CCN(c2cc(C)nc(-c3ccccc3)n2)CC1 | 7.3* | -0.8 | -2.8 | -3.6 | -3.5
O=C(CSc1ccccc1)NC1CCCCCCC1 | -0.5 | 1.5 | 1.2 | 3.7 | 0.1
COc1ccc(S[C@]2(C(=O)N3CCCC3)CC(=O)N(C(=O)/C=C/c3ccccc3)[C@@H]2c2ccc(OC)cc2)cc1 | -0.7 | -3.0 | -2.0 | -3.5 | ·
CC(=O)Nc1cccc(-c2nnc(-c3ccccc3)o2)c1 | -0.7 | 0.0 | -0.3 | 11.9* | -0.7
CCOC(=O)c1cnc(SCC(C)C)nc1N | -0.1 | 2.8 | 2.1 | 11.2* | 1.8
Cn1c(CNC(=O)c2ccc(Cl)cc2)nnc1SCC(=O)NC1CCCC1 | -1.5 | -0.2 | 0.3 | -1.4 | 6.5*
COc1cccc(-c2noc(C3CCCN(C(=O)CC(C)(C)C)C3)n2)c1 (stereo not given) | -1.6 | 0.8 | 2.5 | 8.9 | 0.7
COC(=O)[C@]12C[C@H](CC(=O)N3CCCCC3)C(=O)N(Cc3ccco3)C1=C[C@H](COCc1ccccc1)O[C@@H]2C | -1.2 | -2.1 | -0.3 | 0.5 | ·
